Reference: PubChem BioAssay (Tox21)
Records with an inconclusive call do not appear. The source made the active and inactive calls. Unless noted, the call rests on the fitted dose curve.

Assays:
[1] = Nuclear factor erythroid 2-related factor 2/antioxidant responsive element (Nrf2/ARE) small molecule agonists: qHTS cell viability counter screen in human keratinocytes (AID 1919968; active means well fitted curve in the direction sought with a large enough effect in the repeat runs; an effect the other way counts as inactive or inconclusive; further: nearly all actives have a fitted effect of over 55% in size)
Method in brief: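 Cytotoxicity was multiplexed with the Nrf2/ARE luciferase assay in the same wells. Stably transfected HaCaT keratinocytes were treated with test compounds for 23 h at 37 C. Cell viability was then measured by CellTiter-Fluor fluorescence.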

[2] = biological target: Gonadotropin-releasing hormone receptor (Homo sapiens) (UniProt P30968); test: Human gonadotropin-releasing hormone receptor (GnRHR) small molecule agonists, calcium flux assay in GnRHR-HEK293 cells (AID 1920063); further: nearly all actives have a fitted effect of over 35% in size
Gonadotropin-releasing hormone receptor (Homo sapiens), sequence (P30968 whole entry, looked up): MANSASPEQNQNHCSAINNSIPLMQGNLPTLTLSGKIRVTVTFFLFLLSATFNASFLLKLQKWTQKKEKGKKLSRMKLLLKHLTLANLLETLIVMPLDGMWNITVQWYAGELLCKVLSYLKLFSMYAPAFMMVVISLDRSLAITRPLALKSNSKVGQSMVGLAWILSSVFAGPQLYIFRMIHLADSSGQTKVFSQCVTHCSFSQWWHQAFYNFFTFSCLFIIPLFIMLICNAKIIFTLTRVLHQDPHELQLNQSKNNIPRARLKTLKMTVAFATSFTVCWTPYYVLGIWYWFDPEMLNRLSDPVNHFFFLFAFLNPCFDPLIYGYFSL
Method in brief: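 Agonist activity was measured as intracellular calcium flux in HEK293 cells engineered to stably express human GnRHR. After dye loading for 1 hour at 37 C, compounds in DMSO were added and fluorescence was followed for 3 minutes.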

[3] = biological target: KiSS-1 receptor (Homo sapiens) (UniProt Q969F8); test: Human kisspeptin (KISS1R) small molecule agonists, calcium flux assay in KISS1R-HEK293 cells (AID 1920064; active means well fitted curve in the direction sought with a large enough effect in the repeat runs; an effect the other way counts as inactive or inconclusive)
KiSS-1 receptor (Homo sapiens), sequence (Q969F8 whole entry, looked up): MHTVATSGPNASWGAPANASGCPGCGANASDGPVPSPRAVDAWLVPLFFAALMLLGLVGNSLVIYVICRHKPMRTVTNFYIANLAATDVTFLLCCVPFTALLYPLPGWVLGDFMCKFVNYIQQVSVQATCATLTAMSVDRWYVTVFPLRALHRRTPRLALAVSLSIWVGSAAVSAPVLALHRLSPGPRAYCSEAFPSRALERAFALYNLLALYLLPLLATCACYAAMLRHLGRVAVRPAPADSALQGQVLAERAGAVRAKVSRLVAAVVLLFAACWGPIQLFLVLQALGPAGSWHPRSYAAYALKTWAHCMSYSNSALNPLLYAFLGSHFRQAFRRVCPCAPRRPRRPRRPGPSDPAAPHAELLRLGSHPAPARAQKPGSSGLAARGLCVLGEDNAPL
Method in brief: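 Agonist activity is monitored as intracellular calcium rise in engineered HEK293 cells carrying human KISS1R. Cells are dye-loaded for 1 h at 37 C before compound addition, and fluorescence is recorded for 3 min.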

[4] = G protein-coupled receptor (GPCR) small molecule agonists, calcium flux assay: HEK293 wild type cell line counter screen (AID 1920065)
Method in brief: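 Seed cells, incubate 18 h (37 C, 5% CO2); add calcium dye, 1 h at 37 C; pin-transfer compounds, ATP control or DMSO; read fluorescence 480/540 nm each second for 3 min.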

[5] = p53 small molecule agonists, cell-based qHTS assay with human liver microsomes (AID 1963577);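 further: p53 response element beta-lactamase reporter cells with liver microsomes plus NADPH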
Method in brief: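 HLM-supplemented p53RE-bla reporter assay: 16 h compound exposure at 37 C, microsomes and NADPH each 0.5 mg/mL final, read by fluorescence intensity.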

[6] = p53 small molecule agonists, cell-based qHTS assay with rat liver microsomes (AID 1963578)
Method in brief: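 Quantitative HTS of the Tox21 10K library: p53RE-bla cells, rat liver microsomes plus NADPH at 0.5 mg/mL final each, 16 h at 37 C, beta-lactamase fluorescence detection.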

[7] = p53 small molecule agonists, cell-based qHTS assay with human liver microsomes: qHTS cell viability counter screen (AID 1963579); further: nearly all actives have a fitted effect of over 45% in size
Method in brief: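 Viability of p53RE-bla cells is measured as CellTiter-Glo luminescence following a 16 h, 37 C incubation with compound, liver microsomes from human donors and NADPH.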

[8] = p53 small molecule agonists, cell-based qHTS assay with rat liver microsomes: qHTS cell viability counter screen (AID 1963580); further: nearly all actives have a fitted effect of over 45% in size
Method in brief: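 Cytotoxicity counter screen: intracellular ATP read by CellTiter-Glo luminescence in the p53 reporter wells. HCT-116 p53RE-bla cells were treated for 16 h at 37 C alongside rat liver microsomes and NADPH, each 0.5 mg/mL final.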

[9] = p53 small molecule agonists, cell-based qHTS assay: qHTS cell viability counter screen (AID 1963581); further: nearly all actives have a fitted effect of over 45% in size
Method in brief: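 Viability was counter-screened in parallel with the p53 agonist reporter by measuring intracellular ATP luminescence in the same HCT-116 p53RE-bla wells after 16 h compound treatment at 37 C.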

[10] = p53 small molecule agonists, cell-based qHTS assay (AID 1963582; active means well fitted activation curve with a large enough effect in the signal ratio in the repeat runs, not every such curve was filed as active; the % refers to the signal ratio)
Method in brief: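 Cells carrying a p53-responsive bla reporter are treated with test compounds for 16 h at 37 C; beta-lactamase activity is then detected with LiveBLAzer B/G FRET substrate after 2 h at room temperature.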

[11] = cAMP Responsive Elements (CRE) small molecule agonists, cell-based qHTS assay (AID 1963590)
Method in brief: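 Cells carrying a CRE-driven beta-lactamase reporter (HEK 293T) are seeded, incubated overnight (18 h), and treated with test compounds for 3 h at 37 C; reporter activity is then detected with a FRET substrate after 2 h at room temperature.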

[12] = cAMP Responsive Elements (CRE) small molecule antagonists, cell-based qHTS assay (AID 1963591; active means well fitted inhibition curve with a large enough effect in the signal ratio in the repeat runs, not every such curve was filed as active; the % refers to the signal ratio)
Method in brief: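 Cells (CRE-bla HEK 293T, DMEM with 10% dialyzed FBS and 25 mM HEPES) are seeded and incubated 18 h. Compounds are added with NKH477 agonist at 0.25 uM final for 3 h, then FRET substrate for 2 h.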

[13] = biological target: Beta-2 adrenergic receptor (Homo sapiens) (UniProt P07550); test: Adrenergic beta2 receptor (ADRB2) small molecule antagonists, cell-based qHTS assay (AID 1963592); further: series mostly up to about 92 µM; nearly all actives have a fitted effect of over 50% in size
Beta-2 adrenergic receptor (Homo sapiens), sequence (P07550 whole entry, looked up): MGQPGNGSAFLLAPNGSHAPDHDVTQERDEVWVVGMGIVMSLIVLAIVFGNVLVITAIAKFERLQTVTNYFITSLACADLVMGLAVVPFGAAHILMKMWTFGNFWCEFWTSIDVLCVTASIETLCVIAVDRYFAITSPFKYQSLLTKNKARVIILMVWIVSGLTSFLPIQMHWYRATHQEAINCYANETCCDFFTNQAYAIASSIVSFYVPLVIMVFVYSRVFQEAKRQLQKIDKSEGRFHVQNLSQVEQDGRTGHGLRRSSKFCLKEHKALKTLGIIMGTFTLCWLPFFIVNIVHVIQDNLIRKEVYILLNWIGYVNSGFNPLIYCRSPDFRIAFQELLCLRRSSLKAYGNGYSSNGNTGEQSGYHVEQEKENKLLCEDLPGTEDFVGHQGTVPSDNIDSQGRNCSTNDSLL
Method in brief: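 Assay format: CHO-ADRB2 cells, 18-20hr seeding at 37C/5% CO2, then compound plus 1nM isoproterenol agonist mix for 0.5hr RT. Homogeneous time-resolved fluorescence cAMP detection after 1hr, expressed as 665/615 nm ratio.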

[14] = biological target: Beta-2 adrenergic receptor (Homo sapiens) (UniProt P07550); test: Adrenergic beta2 receptor (ADRB2) small molecule agonists, cell-based qHTS assay (AID 1963593);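 further: CHO cells stably overexpressing human ADRB2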
Method in brief: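 CHO cells stably over-expressing ADRB2 were plated overnight at 37C, then dosed with compounds plus a stimulation mix containing 100uM IBMX and 25uM Ro-20-1724 for 0.5hr at room temperature. cAMP was measured by HTRF competition, 1hr.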

[15] = biological target: D(2) dopamine receptor (Homo sapiens) (UniProt P14416); test: Dopamine D2 receptor (DRD2) small molecule agonists, cell-based qHTS assay (AID 1963594); further: nearly all actives have a fitted effect of over 35% in size
D(2) dopamine receptor (Homo sapiens), sequence (P14416 whole entry, looked up): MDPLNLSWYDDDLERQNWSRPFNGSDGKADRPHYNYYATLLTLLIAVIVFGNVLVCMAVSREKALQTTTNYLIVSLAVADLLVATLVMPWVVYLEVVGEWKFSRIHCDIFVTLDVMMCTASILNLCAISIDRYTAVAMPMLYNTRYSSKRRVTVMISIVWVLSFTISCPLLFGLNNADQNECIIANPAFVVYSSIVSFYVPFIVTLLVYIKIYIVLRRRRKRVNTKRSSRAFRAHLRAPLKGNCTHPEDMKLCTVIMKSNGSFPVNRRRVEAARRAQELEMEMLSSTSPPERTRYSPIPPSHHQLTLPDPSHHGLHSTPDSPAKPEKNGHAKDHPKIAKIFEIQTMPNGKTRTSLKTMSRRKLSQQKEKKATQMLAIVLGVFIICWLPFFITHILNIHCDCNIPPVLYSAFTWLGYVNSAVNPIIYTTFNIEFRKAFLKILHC
Method in brief: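 cAMP accumulation in DRD2-HEK293 cells measured by HTRF after 1 h detection; compounds added 10 min before NKH477 (200nM […]) forskolin-analogue stimulation, 30 min at room temperature, with Ro20-1724 present at 0.1 mM final.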

[16] = biological target: D(2) dopamine receptor (Homo sapiens) (UniProt P14416); test: Dopamine D2 receptor (DRD2) small molecule antagonists, cell-based qHTS assay (AID 1963595; active means well fitted inhibition curve with a large enough effect in the signal ratio in the repeat runs, with a control signal flat; the % refers to the signal ratio)
Method in brief: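 Stable D2 receptor HEK293 line, 24 h after seeding. Compound preincubated 10 min, then quinpirole (12 nM) with forskolin analogue NKH477 (200 nM), 30 min, room temperature. Detection by time-resolved FRET of cAMP.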

[17] = biological target: 5-hydroxytryptamine receptor 2A (Homo sapiens) (UniProt P28223); test: 5-hydroxytryptamine receptor 2A (HTR2A) small molecule antagonists, cell-based qHTS assay (AID 1963586); further: nearly all actives have a fitted effect of over 45% in size
5-hydroxytryptamine receptor 2A (Homo sapiens), sequence (P28223 whole entry, looked up): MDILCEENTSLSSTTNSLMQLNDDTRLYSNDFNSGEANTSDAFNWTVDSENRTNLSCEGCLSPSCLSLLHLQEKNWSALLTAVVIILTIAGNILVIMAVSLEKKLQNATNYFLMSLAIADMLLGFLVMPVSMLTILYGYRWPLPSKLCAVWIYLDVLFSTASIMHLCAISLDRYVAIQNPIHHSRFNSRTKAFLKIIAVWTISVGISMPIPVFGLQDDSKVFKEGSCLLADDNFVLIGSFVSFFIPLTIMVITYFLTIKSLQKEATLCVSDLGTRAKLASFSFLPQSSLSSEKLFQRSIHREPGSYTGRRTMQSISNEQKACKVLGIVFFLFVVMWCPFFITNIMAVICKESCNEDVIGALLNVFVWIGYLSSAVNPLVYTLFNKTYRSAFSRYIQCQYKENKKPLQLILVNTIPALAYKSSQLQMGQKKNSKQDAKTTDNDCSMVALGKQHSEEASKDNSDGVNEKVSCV
Method in brief: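 CHO cells stably expressing human HTR2A were plated for 18 h at 37 C, then loaded with calcium dye for 1 h. Compounds were preincubated 5 min at room temperature before DOI (4 nM solution) was added. Kinetic fluorescence was read for 3 min.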

[18] = biological target: 5-hydroxytryptamine receptor 2A (Homo sapiens) (UniProt P28223); test: 5-hydroxytryptamine receptor 2A (HTR2A) small molecule agonists, cell-based qHTS assay (AID 1963587); further: nearly all actives have a fitted effect of over 30% in size
Method in brief: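 Kinetic calcium-flux fluorescence (2 min, 1 sec intervals) after compound addition in agonist mode. HTR2A-CHO cells were cultured 18 h, then dye-loaded 1 h at 37 C.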

[19] = biological target: Muscarinic acetylcholine receptor M1 (Homo sapiens) (UniProt P11229); test: Cholinergic receptor muscarinic 1 (CHRM1) small molecule antagonists, cell-based qHTS assay (AID 1963588); further: nearly all actives have a fitted effect of over 40% in size
Muscarinic acetylcholine receptor M1 (Homo sapiens), sequence (P11229 whole entry, looked up): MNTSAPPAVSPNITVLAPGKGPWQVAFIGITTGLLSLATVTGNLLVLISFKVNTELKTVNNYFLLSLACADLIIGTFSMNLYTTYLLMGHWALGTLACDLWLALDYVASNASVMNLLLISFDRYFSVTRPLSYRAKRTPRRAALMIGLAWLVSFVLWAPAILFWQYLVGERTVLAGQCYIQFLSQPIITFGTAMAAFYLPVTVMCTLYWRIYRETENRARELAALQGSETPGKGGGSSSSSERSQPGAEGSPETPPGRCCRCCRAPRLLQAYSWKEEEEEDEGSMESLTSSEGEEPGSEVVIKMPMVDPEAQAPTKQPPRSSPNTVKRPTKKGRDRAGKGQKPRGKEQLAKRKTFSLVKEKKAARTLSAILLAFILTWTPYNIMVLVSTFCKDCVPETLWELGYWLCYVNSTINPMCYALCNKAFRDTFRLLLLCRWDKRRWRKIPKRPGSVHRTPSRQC
Method in brief: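 Compounds were tested at 15 concentrations in three independent runs. Dye-loaded CHRM1-CHO cells were exposed 5 min at room temperature before stimulation by acetylcholine added at 50nM. Intracellular calcium was read kinetically on FDSS for 3 min.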

[20] = biological target: Muscarinic acetylcholine receptor M1 (Homo sapiens) (UniProt P11229); test: Cholinergic receptor muscarinic 1 (CHRM1) small molecule agonists, cell-based qHTS assay (AID 1963589); further: nearly all actives have a fitted effect of over 35% in size
Method in brief: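 Cells were plated and incubated 18 h at 37 C/5% CO2, loaded with calcium dye for 1 h at 37 C, then treated with compounds in DMSO. Fluorescence was recorded kinetically at 1 sec intervals.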

Measured: Potency

CS(C)=O
not listed: [17] | [18] | [19] | [20]
inactive: all other assays above

CCCCOC(=O)CO
not listed: [20]
inactive: all other assays above

CCOC(=O)C(C)Oc1ccc(Oc2nc3ccc(Cl)cc3o2)cc1 (stereo not drawn)
not listed: [11] | [14] | [19]
inactive: all other assays above

CCCCCCCCCCC1CO1 (stereo not drawn)
not listed: [14] | [19]
inactive: all other assays above

O=C(CS)OCCOC(=O)CS
not listed: [11] | [12] | [14]
inactive: all other assays above

CCCCCOC(=O)CCCCC
not listed: [19]
inactive: all other assays above

O=C(Oc1ccccc1)Oc1ccccc1
not listed: [12] | [14] | [17]
inactive: all other assays above
